From PubChem BioAssay (EPA / NIEHS)
Records with an inconclusive call do not appear. Active and inactive are the calls of the source. The calls were made as follows: active = hit-call score of the fitted dose curve at least 0.9, where 1 is the maximum; inconclusive = response in the unintended direction; inactive = score below 0.9.

Target: human RAR-related Orphan Receptor gamma (RORg), RORC (gene 6097) (UniProt P51449)
Assay: ATG_RORg_TRANS: Attagene TRANS-FACTORIAL HepG2 Assay for human RAR-related Orphan Receptor gamma (RORg) (AID 2283011);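 as to AC50: potency for induction of reporter transcripts above DMSO so activators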
Procedure, shortened: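 HepG2 cells transiently transfected with GAL4-UAS reporter units and chimeric RORg-Gal4 construct; after 24 h chemical exposure, reporter mRNA measured by RT-PCR with fluorescent capillary electrophoresis, gain of signal fitted against DMSO.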

Sequence of human RAR-related Orphan Receptor gamma (RORg), RORC (gene 6097) (P51449 whole entry, looked up): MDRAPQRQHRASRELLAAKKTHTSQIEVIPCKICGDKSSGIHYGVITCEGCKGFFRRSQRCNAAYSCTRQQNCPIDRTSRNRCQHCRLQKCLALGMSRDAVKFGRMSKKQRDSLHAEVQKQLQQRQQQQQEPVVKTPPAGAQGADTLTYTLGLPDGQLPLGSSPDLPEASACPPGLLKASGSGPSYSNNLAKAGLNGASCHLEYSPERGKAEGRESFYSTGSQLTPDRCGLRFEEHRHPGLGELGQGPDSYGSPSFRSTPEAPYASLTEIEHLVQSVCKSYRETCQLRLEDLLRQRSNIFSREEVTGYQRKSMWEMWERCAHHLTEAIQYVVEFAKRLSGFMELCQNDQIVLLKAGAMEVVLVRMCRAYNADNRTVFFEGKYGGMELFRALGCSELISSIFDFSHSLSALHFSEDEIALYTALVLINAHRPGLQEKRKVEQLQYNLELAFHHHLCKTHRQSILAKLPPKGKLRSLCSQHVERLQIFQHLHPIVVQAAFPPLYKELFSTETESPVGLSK

outcome, inactive:
C=C(C)CCO, CC(C)c1ccc(C#N)cc1, CC(=O)NS(=O)(=O)c1ccc(N)cc1, CCCCCCCCCCc1ccccc1, COc1ccc(C(Cl)=C(c2ccc(OC)cc2)c2ccc(OC)cc2)cc1, CCCCCCCCCCOC(C)=O, C[C@]12CCC(=O)C=C1CC[C@@H]1[C@@H]2C(=O)C[C@@]2(C)[C@H]1CC[C@]2(O)C(=O)CO, NC(=O)C1CO1 (stereo unspecified), COc1ccc([C@@H]2CC(=O)c3c(O)cc(O[C@@H]4O[C@H](CO[C@@H]5O[C@@H](C)[C@H](O)[C@@H](O)[C@H]5O)[C@@H](O)[C@H](O)[C@H]4O)cc3O2)cc1OC, O=Nc1ccc(O)cc1, C=CC(=O)OCCOC(=O)C=C, O=C1CCCCCN1SSN1CCCCCC1=O, CNC(=S)NN, O=C1c2ccccc2C(=O)C1c1nc2ccccc2c(Br)c1O, C=C(C)[C@H]1CC=C(C)CC1, CCCOC(=O)CCCCC(=O)OCCC, Cc1ccc(N)c([N+](=O)[O-])c1, CCCCC(CC)COCC1CO1 (stereo unspecified), Cc1cccc(C(=O)O)c1, CC(C)(C)c1ccc(N)cc1, CC(C)(C)C(=O)CCc1ccc(Cl)cc1, OCCCS, CC(=O)OC(C)C, CCCNC(=O)NS(=O)(=O)c1ccc(Cl)cc1, CCOCC(=O)O, O=C1OC(=O)c2cc(Oc3ccc4c(c3)C(=O)OC4=O)ccc21, COc1c2ccoc2cc2oc(=O)ccc12, Cc1ccc(OC(=O)CC(C)C)cc1, c1ccc(CCCc2ccncc2)cc1, Cc1c(C)c([N+](=O)[O-])c(C(C)(C)C)c([N+](=O)[O-])c1C, CC1=CC[C@H](C(C)C)C=C1, CCOC(=O)[C@H](C)O, CC(=O)Oc1ccc(C)cc1, Cc1ccc(N/N=c2\c(=O)cc/c(=N/Nc3ccc(S(=O)(=O)O)cc3)c2=O)c(C)c1, Nc1ccc(-c2ccc(F)cc2)cc1, Cc1cc(=O)n(-c2ccccc2)n1C, CC(=O)OCC(=O)[C@@]12N=C(C)O[C@@H]1C[C@H]1[C@@H]3CCC4=CC(=O)C=C[C@]4(C)[C@H]3[C@@H](O)C[C@@]12C

AC50, active:
CC(C)(C)C(=O)C=Cc1ccc(Cl)cc1 24.4 µM

Target: Retinoic acid receptor RXR-alpha (Homo sapiens) (UniProt P19793)
Assay: ATG_RXRa_TRANS: Attagene TRANS-FACTORIAL HepG2 Assay for human Retinoid X Receptor alpha (RXRa) (AID 2283012)
Procedure, shortened: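 TRANS format reporting activity of exogenous RXRa-Gal4 chimera in transiently transfected HepG2, 24 h exposure. Reporter transcripts quantified by RT-PCR with capillary electrophoresis, with gain of signal scored relative to DMSO.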

Sequence of Retinoic acid receptor RXR-alpha (Homo sapiens) (P19793 whole entry, looked up): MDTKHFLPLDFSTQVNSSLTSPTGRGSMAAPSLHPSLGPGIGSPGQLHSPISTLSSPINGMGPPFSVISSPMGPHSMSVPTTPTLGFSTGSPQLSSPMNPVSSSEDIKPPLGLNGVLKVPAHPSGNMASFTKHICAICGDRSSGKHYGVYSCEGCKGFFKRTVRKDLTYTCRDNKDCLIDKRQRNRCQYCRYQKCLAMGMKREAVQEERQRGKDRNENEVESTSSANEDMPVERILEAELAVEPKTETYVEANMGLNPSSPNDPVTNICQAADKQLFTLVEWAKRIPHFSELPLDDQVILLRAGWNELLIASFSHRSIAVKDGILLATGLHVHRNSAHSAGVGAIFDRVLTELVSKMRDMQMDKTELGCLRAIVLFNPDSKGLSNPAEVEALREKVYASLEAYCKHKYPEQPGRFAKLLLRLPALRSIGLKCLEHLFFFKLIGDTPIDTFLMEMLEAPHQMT

outcome, inactive:
C=C(C)CCO, CC(C)c1ccc(C#N)cc1, CC(=O)NS(=O)(=O)c1ccc(N)cc1, CCCCCCCCCCc1ccccc1, COc1ccc(C(Cl)=C(c2ccc(OC)cc2)c2ccc(OC)cc2)cc1, CCCCCCCCCCOC(C)=O, CC(C)(C)C(=O)C=Cc1ccc(Cl)cc1, C[C@]12CCC(=O)C=C1CC[C@@H]1[C@@H]2C(=O)C[C@@]2(C)[C@H]1CC[C@]2(O)C(=O)CO, NC(=O)C1CO1 (stereo unspecified), COc1ccc([C@@H]2CC(=O)c3c(O)cc(O[C@@H]4O[C@H](CO[C@@H]5O[C@@H](C)[C@H](O)[C@@H](O)[C@H]5O)[C@@H](O)[C@H](O)[C@H]4O)cc3O2)cc1OC, O=Nc1ccc(O)cc1, C=CC(=O)OCCOC(=O)C=C, O=C1CCCCCN1SSN1CCCCCC1=O, CNC(=S)NN, O=C1c2ccccc2C(=O)C1c1nc2ccccc2c(Br)c1O, C=C(C)[C@H]1CC=C(C)CC1, CCCOC(=O)CCCCC(=O)OCCC, Cc1ccc(N)c([N+](=O)[O-])c1, CCCCC(CC)COCC1CO1 (stereo unspecified), Cc1cccc(C(=O)O)c1, CC(C)(C)c1ccc(N)cc1, CC(C)(C)C(=O)CCc1ccc(Cl)cc1, OCCCS, CC(=O)OC(C)C, CCCNC(=O)NS(=O)(=O)c1ccc(Cl)cc1, CCOCC(=O)O, O=C1OC(=O)c2cc(Oc3ccc4c(c3)C(=O)OC4=O)ccc21, COc1c2ccoc2cc2oc(=O)ccc12, Cc1ccc(OC(=O)CC(C)C)cc1, c1ccc(CCCc2ccncc2)cc1, CC1=CC[C@H](C(C)C)C=C1, CCOC(=O)[C@H](C)O, CC(=O)Oc1ccc(C)cc1, Cc1ccc(N/N=c2\c(=O)cc/c(=N/Nc3ccc(S(=O)(=O)O)cc3)c2=O)c(C)c1, Nc1ccc(-c2ccc(F)cc2)cc1, Cc1cc(=O)n(-c2ccccc2)n1C

AC50, active:
Cc1c(C)c([N+](=O)[O-])c(C(C)(C)C)c([N+](=O)[O-])c1C 12.7 µM, CC(=O)OCC(=O)[C@@]12N=C(C)O[C@@H]1C[C@H]1[C@@H]3CCC4=CC(=O)C=C[C@]4(C)[C@H]3[C@@H](O)C[C@@]12C 16.7 µM
